In all, about 69,000 compounds went through this assay and about 8,600 (12%) showed an effect of 50% or more. The list comes from a sample in which strong results are over-represented; it also holds similar structures and randomly drawn compounds.
test system: Plasmodium berghei; assay: Screen against P. berghei liver stage (PbLuc), transformed with Luciferase, at 10uM; format: functional, HepG2; conditions: tested at 10 uM

Compound | INHIBITION
CCn1cnnc1CNC(=O)NC(C)c1cccs1 (stereo not given) | 31%
CNC(=O)NCC1CCC2(CCN(C(=O)c3ccccn3)CC2)CO1 (stereo not given) | 35.8%
Cc1cc(S(C)(=O)=O)c(C)c(S(=O)(=O)NCC2CCCO2)c1 (stereo not given) | 48.4%
Fc1cccc(N2CCCC3(CN(Cc4ccco4)CCO3)C2)c1 (stereo not given) | 80%
Cc1[nH]ncc1C(C)NCc1ccc(F)cc1 (stereo not given) | 63.7%
CCOc1ccc(C(=O)N2C[C@@H]3CC[C@H]2CN(C)C3)cc1OCC | 28%
CN(C)Cc1ccnc(C2CN(Cc3c(F)cccc3F)CCO2)n1 (stereo not given) | 8.53%
O=C(NCc1cc2n(n1)CCCN(Cc1ccc(CO)o1)C2)C1CCC1 | 11.8%
CCO[C@H]1CO[C@@]2(CCCN(S(=O)(=O)c3cccnc3)C2)C1 | 34.6%
CC(=O)N1CCC2(C1)c1ccccc1S(=O)(=O)N2CCC(C)C (stereo not given) | -61.6%
CN(C)CCCNCCC(c1ccccc1)C1CCOC(C)(C)C1 (stereo not given) | 16.1%
COc1c(CNCc2ccc(Cn3ccnc3)cc2)c(C)nn1C | 16.8%
CN(C)c1nc2cn(C3CC(C)(C)NC(C)(C)C3)c(=O)c-2c[nH]1 | 20.1%
Cc1nc(N2CCOCC2)nc2c1CCN(c1nccs1)CC2 | 37.8%
O=C(Nc1cccnc1-n1cc(Cl)cn1)C1CCCC1 | 48%
CN(Cc1cccnc1)Cc1cn2c(n1)CN(C1CCOC1)CC2 (stereo not given) | 28.3%
c1cc(CCNc2ncc(-c3cnccn3)c(C3CC3)n2)ccn1 | 28.5%
O=C1[C@@H]2CC[C@@H](CN(C3CCOCC3)C2)N1Cc1cscn1 | 33%
Cn1cc(NC(=O)NC2CCCN(c3ccccc3Cl)C2=O)cn1 (stereo not given) | 24.8%
O=C(c1ccccc1)N1C[C@H]2CCC[C@@]2(COCc2ccncc2)C1 | -4.88%
CS(=O)(=O)N1C[C@@H](O)[C@H](N2CCN(c3ccccc3)CC2)C1 | -18.8%
CCSc1ncc(CN2CCN(c3nc(C)ncc3C)CC2)cn1 | 56.6%
CN(Cc1cccs1)C(=O)CN(C)C1CCc2ccccc21 (stereo not given) | 47.4%
Cc1ncsc1-c1nnc(C2CCN(Cc3ccccc3Cl)CC2)o1 | 29.3%
Cc1nc2c(c(NCCNC(=O)C(C)C)n1)Cc1ccccc1OC2 | -0.55%
Cc1ccc(C#N)c(N2CCC(c3nccn3Cc3cscn3)CC2)n1 | 23.9%
O=C(c1ccccc1-c1nc[nH]n1)N1CCOC(C(F)(F)F)C1 (stereo not given) | 7.15%
CN(C)CCN1C(=O)CO[C@@H]2CN(c3ncc(F)cn3)C[C@H]21 | 17.2%
Cc1cc(-c2cccc(C(=O)O)c2)nc(C2CCN(C(C)C)CC2)n1 | 56%
Cc1ccc(CNC(c2ccc(F)cc2)c2nccn2C)o1 (stereo not given) | 52.6%

Reference: ChEMBL document CHEMBL4513216, “Probing the Open Global Health Chemical Diversity Library for Multistage-Active Starting Points for Next-Generation Antimalarials” (ACS Infect Dis, 2020)
